The target in assay [1] is T1, Serine/threonine-protein kinase TBK1 (Homo sapiens) (UniProt Q9UHD2).
T1 sequence (whole entry): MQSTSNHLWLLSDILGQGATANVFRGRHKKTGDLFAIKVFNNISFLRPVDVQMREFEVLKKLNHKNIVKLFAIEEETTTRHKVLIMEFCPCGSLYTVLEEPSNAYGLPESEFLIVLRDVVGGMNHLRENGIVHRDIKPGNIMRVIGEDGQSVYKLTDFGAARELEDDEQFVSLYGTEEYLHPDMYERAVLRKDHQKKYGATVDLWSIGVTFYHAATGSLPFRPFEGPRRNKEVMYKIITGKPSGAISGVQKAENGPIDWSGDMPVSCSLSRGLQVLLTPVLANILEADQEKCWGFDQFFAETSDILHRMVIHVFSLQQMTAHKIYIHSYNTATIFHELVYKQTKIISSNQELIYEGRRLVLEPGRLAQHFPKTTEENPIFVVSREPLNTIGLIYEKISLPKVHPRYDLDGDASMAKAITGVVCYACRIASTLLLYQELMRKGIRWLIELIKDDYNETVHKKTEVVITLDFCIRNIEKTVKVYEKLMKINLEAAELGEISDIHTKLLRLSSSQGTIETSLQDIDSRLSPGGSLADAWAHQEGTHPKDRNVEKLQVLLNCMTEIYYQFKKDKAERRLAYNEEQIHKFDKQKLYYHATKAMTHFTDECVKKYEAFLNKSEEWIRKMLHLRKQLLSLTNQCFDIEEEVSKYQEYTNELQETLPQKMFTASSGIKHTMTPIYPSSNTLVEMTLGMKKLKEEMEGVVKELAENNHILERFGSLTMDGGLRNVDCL
Particulars: at 10 µM.

Assay [2] deals with T2, TGF-beta receptor type-1 (Homo sapiens) (UniProt P36897).
T2 sequence (whole entry): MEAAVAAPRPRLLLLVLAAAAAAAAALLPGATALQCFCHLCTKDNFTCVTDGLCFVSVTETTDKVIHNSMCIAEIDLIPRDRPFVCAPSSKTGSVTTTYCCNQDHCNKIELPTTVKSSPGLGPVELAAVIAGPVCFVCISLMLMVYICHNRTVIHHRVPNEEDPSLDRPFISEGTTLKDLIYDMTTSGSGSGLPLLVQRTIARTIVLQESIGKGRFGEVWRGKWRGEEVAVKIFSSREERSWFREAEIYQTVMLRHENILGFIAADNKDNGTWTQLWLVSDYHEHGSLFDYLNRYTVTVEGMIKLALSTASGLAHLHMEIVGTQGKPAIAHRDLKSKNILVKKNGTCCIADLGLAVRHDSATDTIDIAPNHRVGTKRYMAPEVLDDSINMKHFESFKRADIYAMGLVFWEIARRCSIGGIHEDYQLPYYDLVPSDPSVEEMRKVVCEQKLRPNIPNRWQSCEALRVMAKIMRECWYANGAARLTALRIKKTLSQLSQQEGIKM
The conditions noted are these: at 1 µM.

The target of assay [3] is T2, TGF-beta receptor type-1 (Homo sapiens). The conditions noted are these: at 10 µM.
In assay [4] the target is Insulin-like growth factor 1 receptor (Homo sapiens) (UniProt P08069). The conditions noted are these: at 1 µM.
Insulin-like growth factor 1 receptor (Homo sapiens), sequence (P08069 31-736 limits assumed): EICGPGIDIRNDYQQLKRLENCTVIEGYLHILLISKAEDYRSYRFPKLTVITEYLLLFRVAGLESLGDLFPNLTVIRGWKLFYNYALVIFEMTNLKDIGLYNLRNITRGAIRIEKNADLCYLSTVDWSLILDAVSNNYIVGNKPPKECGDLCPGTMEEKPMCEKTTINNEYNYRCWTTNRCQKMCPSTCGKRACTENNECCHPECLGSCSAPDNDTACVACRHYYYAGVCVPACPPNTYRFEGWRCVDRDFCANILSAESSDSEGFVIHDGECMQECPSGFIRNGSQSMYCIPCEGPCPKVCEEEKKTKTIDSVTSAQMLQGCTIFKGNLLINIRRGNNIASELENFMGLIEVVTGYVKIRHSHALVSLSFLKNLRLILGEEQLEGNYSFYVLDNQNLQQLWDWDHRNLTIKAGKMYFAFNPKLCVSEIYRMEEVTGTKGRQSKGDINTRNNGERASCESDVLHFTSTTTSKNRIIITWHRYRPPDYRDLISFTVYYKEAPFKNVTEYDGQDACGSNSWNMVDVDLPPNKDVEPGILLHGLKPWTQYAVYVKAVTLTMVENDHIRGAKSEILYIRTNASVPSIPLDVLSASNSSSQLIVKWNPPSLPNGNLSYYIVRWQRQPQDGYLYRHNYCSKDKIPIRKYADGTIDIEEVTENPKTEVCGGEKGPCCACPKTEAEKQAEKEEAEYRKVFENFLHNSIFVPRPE
Insulin-like growth factor 1 receptor (Homo sapiens), sequence (P08069 741-1367 limits assumed): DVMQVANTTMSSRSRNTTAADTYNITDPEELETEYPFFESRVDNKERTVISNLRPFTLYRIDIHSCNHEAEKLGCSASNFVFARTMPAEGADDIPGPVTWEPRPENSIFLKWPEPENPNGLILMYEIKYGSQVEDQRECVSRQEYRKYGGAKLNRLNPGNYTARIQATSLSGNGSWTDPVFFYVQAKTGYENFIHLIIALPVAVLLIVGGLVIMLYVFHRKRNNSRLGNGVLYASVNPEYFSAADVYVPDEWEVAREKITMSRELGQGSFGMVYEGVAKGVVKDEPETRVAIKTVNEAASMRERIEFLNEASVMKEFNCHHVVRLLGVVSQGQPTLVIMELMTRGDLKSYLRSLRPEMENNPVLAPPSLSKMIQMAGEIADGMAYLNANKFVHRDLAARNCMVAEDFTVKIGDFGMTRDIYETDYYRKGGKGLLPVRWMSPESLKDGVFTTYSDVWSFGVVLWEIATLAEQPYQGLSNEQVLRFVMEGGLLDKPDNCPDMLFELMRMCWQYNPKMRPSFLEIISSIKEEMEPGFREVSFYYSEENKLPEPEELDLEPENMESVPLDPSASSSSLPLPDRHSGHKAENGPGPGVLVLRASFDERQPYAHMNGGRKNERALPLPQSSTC
The target is the same in assay [5]. Particulars: at 10 µM.
The target of assay [6] is T3, Inhibitor of nuclear factor kappa-B kinase subunit alpha (Homo sapiens) (UniProt O15111).
T3 sequence (whole entry): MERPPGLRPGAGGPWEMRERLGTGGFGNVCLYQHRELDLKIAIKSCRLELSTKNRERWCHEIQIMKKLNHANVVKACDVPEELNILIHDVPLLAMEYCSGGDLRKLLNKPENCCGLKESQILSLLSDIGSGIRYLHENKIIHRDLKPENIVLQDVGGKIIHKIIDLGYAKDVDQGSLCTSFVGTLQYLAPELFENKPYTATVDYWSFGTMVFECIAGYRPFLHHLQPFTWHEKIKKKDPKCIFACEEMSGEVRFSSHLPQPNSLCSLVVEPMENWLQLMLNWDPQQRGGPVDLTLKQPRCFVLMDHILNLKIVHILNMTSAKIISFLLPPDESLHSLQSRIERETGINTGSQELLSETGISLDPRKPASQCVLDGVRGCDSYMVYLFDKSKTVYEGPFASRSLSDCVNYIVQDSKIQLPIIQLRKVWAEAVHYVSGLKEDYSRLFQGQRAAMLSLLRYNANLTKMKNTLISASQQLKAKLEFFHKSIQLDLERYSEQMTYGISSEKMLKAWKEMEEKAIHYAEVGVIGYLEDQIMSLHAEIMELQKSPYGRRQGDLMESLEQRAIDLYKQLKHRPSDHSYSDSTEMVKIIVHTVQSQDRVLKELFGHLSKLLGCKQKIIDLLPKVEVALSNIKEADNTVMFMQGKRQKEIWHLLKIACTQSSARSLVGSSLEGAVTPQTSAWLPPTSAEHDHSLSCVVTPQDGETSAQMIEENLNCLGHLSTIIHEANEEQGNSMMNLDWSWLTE
Particulars: at 1 µM.

Assay [7] concerns the target T3, Inhibitor of nuclear factor kappa-B kinase subunit alpha (Homo sapiens). The conditions noted are these: at 10 µM.
For assay [8], the target named is T4, Inhibitor of nuclear factor kappa-B kinase subunit beta (Homo sapiens) (UniProt O14920).
T4 sequence (whole entry): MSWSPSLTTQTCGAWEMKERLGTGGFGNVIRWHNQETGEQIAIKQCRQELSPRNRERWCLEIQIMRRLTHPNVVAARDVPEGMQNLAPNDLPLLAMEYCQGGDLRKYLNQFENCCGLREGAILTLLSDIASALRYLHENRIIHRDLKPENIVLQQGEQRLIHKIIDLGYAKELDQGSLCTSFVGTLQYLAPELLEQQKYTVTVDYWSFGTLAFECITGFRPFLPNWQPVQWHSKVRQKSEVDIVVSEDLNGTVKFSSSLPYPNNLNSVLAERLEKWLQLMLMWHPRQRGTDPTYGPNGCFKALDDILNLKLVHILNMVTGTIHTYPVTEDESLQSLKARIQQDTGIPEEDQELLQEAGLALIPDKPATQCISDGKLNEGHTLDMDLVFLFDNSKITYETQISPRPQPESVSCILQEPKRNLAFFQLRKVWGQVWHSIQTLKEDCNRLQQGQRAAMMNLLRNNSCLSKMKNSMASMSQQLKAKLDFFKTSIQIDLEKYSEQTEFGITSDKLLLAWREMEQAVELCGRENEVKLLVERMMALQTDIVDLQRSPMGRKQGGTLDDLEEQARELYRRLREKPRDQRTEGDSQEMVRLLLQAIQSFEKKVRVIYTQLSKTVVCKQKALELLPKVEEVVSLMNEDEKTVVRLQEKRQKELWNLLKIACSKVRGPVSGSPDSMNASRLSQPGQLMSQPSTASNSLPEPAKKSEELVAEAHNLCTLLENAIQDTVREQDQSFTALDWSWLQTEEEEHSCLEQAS
Particulars: at 1 µM.

Assay [9] deals with T4, Inhibitor of nuclear factor kappa-B kinase subunit beta (Homo sapiens). Particulars: at 10 µM.
Assay [10] addresses Insulin receptor (Homo sapiens) (UniProt P06213). Particulars: at 1 µM.

This note sets out measurements from ChEMBL document CHEMBL2218924, “A broad activity screen in support of a chemogenomic map for kinase signalling research and drug discovery” (Biochem J, 2013).

Insulin receptor (Homo sapiens), sequence (P06213 28-758 limits assumed): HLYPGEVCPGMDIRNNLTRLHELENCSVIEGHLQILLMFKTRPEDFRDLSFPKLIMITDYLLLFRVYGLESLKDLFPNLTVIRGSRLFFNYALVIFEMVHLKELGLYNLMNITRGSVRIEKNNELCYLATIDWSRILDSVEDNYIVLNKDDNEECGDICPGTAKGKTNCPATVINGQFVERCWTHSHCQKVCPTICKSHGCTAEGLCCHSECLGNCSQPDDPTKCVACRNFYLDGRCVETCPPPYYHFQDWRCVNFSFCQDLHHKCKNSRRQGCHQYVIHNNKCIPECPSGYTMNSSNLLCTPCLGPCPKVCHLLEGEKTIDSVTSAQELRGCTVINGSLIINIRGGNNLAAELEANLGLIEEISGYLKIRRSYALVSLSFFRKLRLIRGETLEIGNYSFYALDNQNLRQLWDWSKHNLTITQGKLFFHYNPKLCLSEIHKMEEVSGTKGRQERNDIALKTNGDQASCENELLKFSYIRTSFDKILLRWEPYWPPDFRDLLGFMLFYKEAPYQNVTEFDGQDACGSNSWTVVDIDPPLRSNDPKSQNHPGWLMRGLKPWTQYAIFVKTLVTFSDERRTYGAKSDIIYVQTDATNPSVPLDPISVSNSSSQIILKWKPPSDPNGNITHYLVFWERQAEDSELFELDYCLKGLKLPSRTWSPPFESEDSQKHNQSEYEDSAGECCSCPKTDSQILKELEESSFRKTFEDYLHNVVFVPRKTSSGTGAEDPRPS
Insulin receptor (Homo sapiens), sequence (P06213 763-1382 limits assumed): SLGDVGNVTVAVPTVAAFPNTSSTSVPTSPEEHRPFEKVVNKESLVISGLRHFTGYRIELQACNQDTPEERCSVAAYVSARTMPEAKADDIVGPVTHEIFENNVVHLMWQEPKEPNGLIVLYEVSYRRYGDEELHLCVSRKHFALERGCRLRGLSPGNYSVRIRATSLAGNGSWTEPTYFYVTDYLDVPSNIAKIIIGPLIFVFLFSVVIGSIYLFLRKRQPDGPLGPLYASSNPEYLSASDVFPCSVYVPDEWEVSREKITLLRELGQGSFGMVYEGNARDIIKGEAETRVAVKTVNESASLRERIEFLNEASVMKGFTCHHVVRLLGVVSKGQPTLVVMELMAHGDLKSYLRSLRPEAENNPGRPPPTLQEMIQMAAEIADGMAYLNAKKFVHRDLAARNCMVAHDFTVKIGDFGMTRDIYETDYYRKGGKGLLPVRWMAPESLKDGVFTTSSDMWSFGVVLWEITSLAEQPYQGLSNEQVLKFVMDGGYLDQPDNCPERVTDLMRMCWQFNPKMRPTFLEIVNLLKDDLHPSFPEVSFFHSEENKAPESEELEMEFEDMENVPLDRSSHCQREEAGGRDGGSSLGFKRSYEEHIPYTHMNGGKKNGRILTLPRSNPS

On to `C[C@@H](N)[C@H]1CC[C@H](C(=O)Nc2ccncc2)CC1`, for which the residual activity stood at 99% in assay [1]; 113% in assay [2]; 105% in assay [3]; 115% in assay [4]; 105% in assay [5]; 136% in assay [6]. Also, the residual activity in assay [7] is 64%; in assay [8] it was 87%; in [9], 77%; in assay [10], 100%.

In general, residual activity refers to the signal under treatment as a percentage of the control signal.
